Among all 69,000 compounds or so, about 8,600 (12%) showed an effect of 50% or more. The full list was thinned out, with strong results kept by preference.
tested on: Plasmodium berghei; assay: Screen against P. berghei liver stage (PbLuc), transformed with Luciferase, at 10uM; type: functional, HepG2; conditions: tested at 10 uM

SMILES	INHIBITION [%]
Cc1cc2c(cc1CN1CCCCC1CCn1ccnc1C)OCO2 (stereo not given)	13.7
O=C(O)c1cnc(-c2cccc3c2CCNC3)c(Cl)c1	2.15
CCn1cc(NC(=O)NC(CO)Cc2c[nH]c3ccccc23)cn1 (stereo not given)	32.3
Cc1cnc(CNC(=O)[C@@]23CCO[C@@H]2CCNC3)cn1	49.4
O=c1cc(Cn2ccnc2)nc2n1CCCN(S(=O)(=O)C1CC1)C2	-10.2
CCNC(=O)C1CCN(Cc2ccc(C(=O)Nc3nnc(C)s3)cc2)C1 (stereo not given)	57.35
CC(C)(C)c1cc(=O)n2c(n1)SCC(C(=O)NCc1ccccn1)C2 (stereo not given)	29.1
CN(C)c1cc(CNC(=O)c2ccc(F)cc2)ccn1	-7.35
Cc1cnn(CC2CCCN2C(=O)c2cc3c(F)cccc3[nH]2)c1 (stereo not given)	24.6
NC1CCN(S(=O)(=O)c2ccc(C(=O)N3CCSCC3)cc2)C1 (stereo not given)	2.49
Cc1ncsc1C(=O)NCCNc1cnccn1	60
c1cnn(CC2CCCCN2c2ncnc3ccsc23)c1 (stereo not given)	14.75
Cc1nc(-c2cccc(N3CCC(N[C@@H]4CCOC4)CC3)c2)cs1	44.1
CN(C(=O)Cc1ccccc1F)C1CCN(c2ccccn2)CC1	52.3
CCc1nccn1C1CCCN(C(=O)c2cnn(C)c2C2CC2)C1 (stereo not given)	44.8
COc1ccc(CN2CCO[C@H]3CN(C4CCCC4)CC[C@H]3C2=O)cc1	27.7
O=C(CCN1CCOCC1)NC(Cc1ccsc1)c1nccs1 (stereo not given)	5.055
CC(=O)NCc1ccc(-n2ccnc2C)nc1	57.6
CCCn1c(C)c(CC(=O)NCCC(N)=O)c2c1CC(C)(C)CC2=O	69.6
CCc1nc(C)sc1CNC1CCN(Cc2ccccc2)C1 (stereo not given)	51.1
Cc1c(S(=O)(=O)N2CCCCC2c2nnc(-c3cccs3)o2)cnn1C (stereo not given)	-11.28
O=C(CSc1nc2n[nH]cc2c(=O)n1-c1ccccc1)N1CCOCC1	13.9
Cc1cc(NCC2CCS(=O)(=O)C2)n2nc(C)cc2n1 (stereo not given)	47
CN1CCN(C(=O)C2CCCc3[nH]ncc32)CC1 (stereo not given)	-3.12
CC(C)c1cc(C(=O)NCCCN(C)C)nc(N2CCCC2)n1	52.4
CCc1ccc(-c2c(C)c(-c3cnn(C)c3)nc(N)c2C#N)o1	-7.7
CNc1nc(CNC(=O)Nc2cccc(C)c2Cl)cs1	-25.15

SMILES	INHIBITION [%]
O=C1[C@@H]2CN(c3ncccc3Cl)C[C@]2(C(=O)O)CN1CC1CC1	39.1
CNC(=O)c1cccnc1NCCOc1ccccc1	-81.6
CCc1n[nH]c(C2CN(C(=O)c3ccc4c(c3)COC4)CCO2)n1 (stereo not given)	-59.4
CCn1ncc2c1CCCC2NCc1ccc2c(c1)OCCO2 (stereo not given)	1.51
CSCCC(NC(N)=O)C(=O)NCc1cnn(-c2ccccc2)c1 (stereo not given)	29.8
C[C@@H]1CN(Cc2cccnc2)C[C@]12CCN(CCN1CCCC1)C2=O	37.1
CCN1CCC2(CCN(Cc3nccs3)CC2)C1=O	-28.8
CCS(=O)(=O)N1C[C@@H](Oc2ccccn2)[C@H]2OCCC[C@H]21	-14.4
COc1cccc(OCc2cc(C(=O)NC[C@H]3CCCN3)n[nH]2)c1	25.4
CC(C)n1nc2c(cc1=O)CN(CC(=O)N(C)c1nccs1)CC2	17.1
c1c(CN2CCCC2)nc2n1CCN(CC1CC1)C2	-44.4
CN1CCCCC1C(=O)N1CCN(c2ccccc2C#N)CC1 (stereo not given)	39.6
CCS(=O)(=O)NC[C@]12COC[C@H]1CN(Cc1sccc1C)C2	28.7
O=C(NC1CC1)c1cc(NC(=O)N2CCSCC2)ccc1Cl	57.6
CCCN1CCCN(C(=O)C(CC)N2CCCC2=O)CC1 (stereo not given)	-3.99
NC(=O)[C@H]1CCCN(c2nccc(-c3c[nH]nc3-c3cccnc3)n2)C1	54.5
Cn1cnc(S(=O)(=O)N2C[C@H](OCC3CC3)[C@H]3OCCC[C@H]32)c1	40.8
Clc1ccccc1C1(c2ccnc(CC3CC3)n2)CCNCC1	43.5
Cc1occc1C(=O)N1CCCN(Cc2nccn2C)CC1	23.7
CSc1ncccc1C(=O)NCc1ccc(N(C)C)cc1	-25.1
Cc1ccc(CN2CCCC(c3nn(C)c4nccnc34)C2)s1 (stereo not given)	37.6
COCCn1ccc(NC(=O)Nc2ccc(C(N)=O)c(F)c2)n1	11.1
Cc1n[nH]c(C)c1CNCC(O)c1cccc(Cl)c1 (stereo not given)	46
CCCc1nc(N2CCCC(C)C2)c2c(n1)c(C)nn2CC (stereo not given)	66.5
O=C(c1ccccn1)N1C[C@H]2CC[C@@H](C1)N(C(=O)CCN1CCCC1)C2	50.3
C[C@@H](O)CNC(=O)c1nc(CC(=O)Nc2cccc(C(F)(F)F)c2)no1	29.9
O=S(=O)(NCC1CCN(CCN2CCOCC2)C1)c1ccccc1F (stereo not given)	47.1

SMILES	INHIBITION [%]
CN1CCCC(Cc2cc(N(C)C)ncn2)C1 (stereo not given)	38.7
O=C(CSC1CCCC1)N1CCN(C(=O)C2CC2c2ccccc2)CC1 (stereo not given)	46.4
NC1CCC(n2cc(C(=O)N[C@H]3CCCc4ccccc43)nn2)CC1 (stereo not given in full)	16.6
CCC1c2cccn2CCN1S(=O)(=O)N1CCOCC1 (stereo not given)	31.2
Cc1ccnn1CCNC(=O)c1cnc(N(C)C)nc1	-43.452
c1cc(-c2nnn3c2COC(CNCc2nccs2)C3)ccn1 (stereo not given)	32.4
CSCc1cccc(S(=O)(=O)Nc2cc(C)on2)c1	8.7
CO[C@H]1CCN(Cc2c(C)noc2C)[C@@H]2CN(Cc3ccncc3)C[C@H]12	12.6
c1cncc(COCC2C[C@@H]3OCCN(Cc4cccnc4)[C@H]3C2)c1 (stereo not given in full)	23.6
COc1cccc(CCC2CCCN(C(=O)c3ccc(OC)o3)C2)c1 (stereo not given)	68.3
Cc1cccc(C2(NC(=O)CCCn3cncn3)CCCC2)c1	57.3
CC(=O)N[C@@H]1CN(Cc2ccccc2C#N)C[C@H]1c1ccc(C)cc1	41.3
OCC1N(Cc2ccc(F)cc2)C2CCC1(O)CC2 (stereo not given)	39.6
CC(C)n1nc(CN2CCCC2=O)c2c1CN(C(=O)c1ccco1)C2	39.5
c1cnc(N2CCOCC3(CNCCO3)C2)nc1 (stereo not given)	22.2
CC(C)[C@H]1CN(Cc2nccn2C)C[C@@H]1NC(=O)CCS(C)(=O)=O	12.9
Cc1noc(C2CCC3(CCN(C(=O)c4ncccn4)CC3)O2)n1 (stereo not given)	-14.2
O=c1c2cn[nH]c2nc(SCCN2CCOCC2)n1-c1ccccc1	21.5
Cc1cc(C(=O)N2CCN(S(C)(=O)=O)[C@@H](C)C2)c(F)cc1F	-14.2
CC(C)n1[nH]c(=O)c2c1NC(=O)CSC2c1ccc(OCC(N)=O)cc1 (stereo not given)	6.83
COc1ccc(N2CCOCC3(CCCN(c4cnccn4)C3)C2)cc1 (stereo not given)	53.9
Cc1cc(F)cc(S(=O)(=O)NC(=O)CCc2cncc(F)c2)c1	38.9
CCOc1cc(CN(C)CCCC#N)ccc1OC(F)F	75.2
O=C(c1cscn1)N1CCC2(CN(Cc3nccs3)C2)C1	15.9
COc1ccc(CC(=O)N2CCCCC2Cn2cccn2)cc1OC (stereo not given)	0.79
Cc1ccc(CN(C)C(=O)c2cc(Cn3ccnc3C(C)C)[nH]n2)o1	42.3
Fc1ccccc1CN1CCCC(NC2CCOCC2)C1 (stereo not given)	49.4

SMILES	INHIBITION [%]
CNC(=O)CN1CCO[C@H]2CN(CC3CCOC3)C[C@H]21 (stereo not given in full)	8.85
CN(C)C[C@H]1C[C@@H]2CN(C(=O)c3ccco3)C[C@@H]2O1	42.3
O=C(c1cscn1)N1CC[C@H]2[C@@H]1CCC(=O)N2c1ccccc1	55.5
CCc1cnc(N2CCc3cc(C(=O)NC)c(N(C)C)nc3CC2)nc1	81
CCNC(=O)NC(=O)CNC1(c2noc(C)n2)CCCC1	43.8
Cc1cccc(S(=O)(=O)N2C[C@@H]3C[C@@H](c4nc(C)no4)O[C@@H]3C2)c1	49.4
Cc1cccc(NC(=O)c2[nH]nc(C(C)C)c2Br)n1	65
CN(Cc1nc(Cc2cccc(C(F)(F)F)c2)no1)C(C1CC1)C1CC1	27.6
Cc1ccc2c(c1)CCC21CCN(C(=O)CN(C)C)CC1	38.5
COc1ccc2c(C)c(C(=O)NC3CCCOC3)oc2c1 (stereo not given)	60.9
CC(C)C1Nc2ccccc2C(=O)N1CC(=O)Nc1nc2c(s1)CCC2 (stereo not given)	16.5
CC(C)(O)c1cn(C2CCN(c3ncccc3Cl)CC2)nn1	25.7
CC(c1ccccn1)N(C)Cc1cccc(C(=O)Nc2nccn2C)c1 (stereo not given)	9.57
O=S(=O)(NCC1CCN(c2cnccn2)CC1)C1CC1	27.5
COc1ccc2c(c1)OCC(CNC(=O)c1cnc(NC(C)C)nc1)C2 (stereo not given)	-42.8
COc1ccc2c(ccn2CC(=O)Nc2n[nH]c(CC(C)C)n2)c1	16
COc1ccc(C2CCCN2Cc2cnn(C)c2)cc1 (stereo not given)	34.5
O=C(Cc1ccc2c(c1)OCC2)Nc1nc(C(F)(F)F)n[nH]1	28.6
CC(C)NC(=O)CC1CC2(CCN(CC3CC3)CC2)Oc2ccccc21 (stereo not given)	-2.35
CCS(=O)(=O)N1CCc2c(cccc2NC(=O)NCCOC)C1	3.95
Cc1nn(C)cc1S(=O)(=O)N(CCc1ccccc1)Cc1ccn(C)n1	26.75
CCn1nc2c(cc1=O)CN(CC(=O)N(C)c1nccs1)CC2	50.7
COCCC(Cc1cccc(Br)c1)C(N)=O (stereo not given)	25.3
CNC(=O)COC1COC2(CCN(c3ccc(C#N)cc3)CC2)C1 (stereo not given)	64.9
